Assay results as given in PubChem BioAssay AID493221 (Johns Hopkins Ion Channel Center, 2011).
The campaign covered roughly 2,400 compounds. About 1,700 (71%) were called active.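 The calls were made as follows: active = choline transporter activity left, mean of duplicates at 10 µM, below buffer-only control mean minus 3 SD; inactive = the rest.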 So high a share suggests a set chosen from earlier hits. The list is a sample of the results.

These molecules were tested against High affinity choline transporter 1 (Homo sapiens) (UniProt Q9GZV3) (assay: CHT inhibitors, confirmation, cell-based, membrane potential dye, duplicate (AID 493221)). Settings: CHT-expressing cells, at 10 µM, LV-to-AA substituted CHT, HEK293 cells.
Chain of High affinity choline transporter 1 (Homo sapiens) (Q9GZV3 whole entry, looked up): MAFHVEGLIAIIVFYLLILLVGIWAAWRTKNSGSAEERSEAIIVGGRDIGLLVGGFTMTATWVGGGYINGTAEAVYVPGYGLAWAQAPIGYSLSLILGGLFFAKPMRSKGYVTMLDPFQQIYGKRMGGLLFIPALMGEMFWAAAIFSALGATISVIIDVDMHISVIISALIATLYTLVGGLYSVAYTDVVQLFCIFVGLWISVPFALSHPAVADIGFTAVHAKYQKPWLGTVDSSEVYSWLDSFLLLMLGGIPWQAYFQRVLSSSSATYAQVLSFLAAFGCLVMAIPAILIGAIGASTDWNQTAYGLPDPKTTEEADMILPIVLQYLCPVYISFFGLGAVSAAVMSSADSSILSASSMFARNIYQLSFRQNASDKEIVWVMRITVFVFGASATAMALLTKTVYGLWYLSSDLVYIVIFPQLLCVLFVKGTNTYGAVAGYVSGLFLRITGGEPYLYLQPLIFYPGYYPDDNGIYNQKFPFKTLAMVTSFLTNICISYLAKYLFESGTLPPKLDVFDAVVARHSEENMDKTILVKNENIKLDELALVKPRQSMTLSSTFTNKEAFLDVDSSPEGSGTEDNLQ
`C[N+]1(C)CCOC(O)(c2ccc(-c3ccc(C4(O)C[N+](C)(C)CCO4)cc3)cc2)C1` (stereo not drawn) was tested, and the CHT activity remaining % of control (stronger effect = lower value) was 4.79% (active).
In the case of `COc1ccccc1N1CCN(C(CNC(=O)Oc2ccccc2)c2cccnc2)CC1` (stereo not drawn), the CHT activity remaining % of control (stronger effect = lower value) is reported as “inactive”.
`Cc1nc2ccccn2c1P(=S)(N1CCCCC1)N1CCCCC1` was tested, and the CHT activity remaining % of control (stronger effect = lower value) was 61.1% (active).
